Records with an inconclusive call do not appear. Active and inactive are the calls of the source. Unless noted, the call rests on the fitted dose curve.
Assays:
[1] = Nuclear factor erythroid 2-related factor 2/antioxidant responsive element (Nrf2/ARE) small molecule agonists: qHTS cell viability counter screen in human keratinocytes (AID 1919968; active means well fitted curve in the direction sought with a large enough effect in the repeat runs; an effect the other way counts as inactive or inconclusive; further: nearly all actives have a fitted effect of over 55% in size; further: potency means the concentration at half of the fitted maximal effect)
Summary of the method: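 CellTiter-Fluor fluorescence, read 1 h after reagent, gave viability in the same wells as the ARE-luciferase assay. KeratinoSens cells (1,500/well) had 23 h compound exposure at 37 C/5% CO2 following 5 h plating.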

[2] = Nuclear factor erythroid 2-related factor 2/antioxidant responsive element (Nrf2/ARE) small molecule agonists: luciferase reporter gene qHTS assay in human keratinocytes (AID 1919969); further: nearly all actives have a fitted effect of over 35% in size; further: potency means the concentration at half of the fitted maximal effect
[3] = target: Gonadotropin-releasing hormone receptor (Homo sapiens) (UniProt P30968); assay: Human gonadotropin-releasing hormone receptor (GnRHR) small molecule agonists, calcium flux assay in GnRHR-HEK293 cells (AID 1920063); further: nearly all actives have a fitted effect of over 35% in size
Chain of Gonadotropin-releasing hormone receptor (Homo sapiens) (P30968 whole entry, looked up): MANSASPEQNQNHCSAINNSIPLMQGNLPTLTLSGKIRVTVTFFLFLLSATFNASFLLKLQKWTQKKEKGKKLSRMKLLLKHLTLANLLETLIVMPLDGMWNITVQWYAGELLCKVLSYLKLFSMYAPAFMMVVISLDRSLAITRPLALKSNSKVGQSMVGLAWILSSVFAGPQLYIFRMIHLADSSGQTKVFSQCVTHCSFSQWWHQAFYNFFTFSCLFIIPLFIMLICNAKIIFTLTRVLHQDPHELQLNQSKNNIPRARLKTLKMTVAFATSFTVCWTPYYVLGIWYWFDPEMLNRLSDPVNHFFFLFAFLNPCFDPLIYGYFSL
Summary of the method: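 Agonist mode: compounds at 15 concentrations, in triplicate, went onto calcium dye-loaded GnRHR-HEK293 cells. Intracellular calcium was then followed as 480/540 nm fluorescence at 1 s intervals over 3 min.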

[4] = target: KiSS-1 receptor (Homo sapiens) (UniProt Q969F8); assay: Human kisspeptin (KISS1R) small molecule agonists, calcium flux assay in KISS1R-HEK293 cells (AID 1920064; active means well fitted curve in the direction sought with a large enough effect in the repeat runs; an effect the other way counts as inactive or inconclusive)
Chain of KiSS-1 receptor (Homo sapiens) (Q969F8 whole entry, looked up): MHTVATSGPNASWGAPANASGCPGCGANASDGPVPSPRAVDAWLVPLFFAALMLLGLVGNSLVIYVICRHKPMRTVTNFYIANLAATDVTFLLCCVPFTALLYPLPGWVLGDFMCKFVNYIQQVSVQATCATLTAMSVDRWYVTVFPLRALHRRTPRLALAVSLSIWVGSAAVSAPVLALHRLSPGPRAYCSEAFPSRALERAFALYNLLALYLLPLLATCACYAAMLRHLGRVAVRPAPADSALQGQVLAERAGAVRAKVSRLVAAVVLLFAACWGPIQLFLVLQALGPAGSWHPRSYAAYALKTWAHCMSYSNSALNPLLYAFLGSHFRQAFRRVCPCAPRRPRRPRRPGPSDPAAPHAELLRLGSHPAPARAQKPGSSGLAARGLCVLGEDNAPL
Summary of the method: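 Agonist mode: intracellular calcium rise tracked at 1 s intervals over 3 min (480/540 nm) immediately after compound addition to dye-loaded KISS1R-HEK293 stable cells. Each compound tested at 15 concentrations in triplicate.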

[5] = G protein-coupled receptor (GPCR) small molecule agonists, calcium flux assay: HEK293 wild type cell line counter screen (AID 1920065)
Summary of the method: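 Calcium flux counter screen: compound added in agonist mode at 15 concentrations in triplicate to dye-loaded parental HEK293 cells. Fluorescence (480/540) read kinetically for 3 min; ATP served as positive control.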

[6] = p53 small molecule agonists, cell-based qHTS assay with human liver microsomes (AID 1963577)
Summary of the method: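 p53RE-bla cells, 4,000/well, compound added after 5 h, with human liver microsomes 0.5 mg/mL and NADPH 0.5 mg/mL final; 16 h at 37 C, then LiveBLAzer 2 h RT, fluorescence.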

[7] = p53 small molecule agonists, cell-based qHTS assay with rat liver microsomes (AID 1963578)
Summary of the method: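 p53RE-bla cells, 4,000/well, pre-incubated 5 h, then given compounds plus rat liver microsomes (0.5 mg/mL final) and NADPH (0.5 mg/mL final). Incubation 16 h at 37 C; beta-lactamase reporter read by LiveBLAzer fluorescence after 2 h at room temperature.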

[8] = p53 small molecule agonists, cell-based qHTS assay with human liver microsomes: qHTS cell viability counter screen (AID 1963579); further: nearly all actives have a fitted effect of over 45% in size; further: potency means the concentration at half of the fitted maximal effect
Summary of the method: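 p53RE-bla cells, 4,000/well, dosed 5 hours after plating, with human liver microsomes (0.5 mg/mL final) plus NADPH (0.5 mg/mL final), 16 hours at 37 C. Viability read as CellTiter-Glo luminescence after 30 min at room temperature.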

[9] = p53 small molecule agonists, cell-based qHTS assay (AID 1963582; active means well fitted activation curve with a large enough effect in the signal ratio in the repeat runs, not every such curve was filed as active; the % refers to the signal ratio; further: potency means the concentration at half of the fitted maximal effect)
Summary of the method: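 Read-out is beta-lactamase FRET fluorescence after 2 h at room temperature with LiveBLAzer B/G substrate. p53 response element-bla cells were treated 16 h at 37 C with compounds in DMSO, added 5 h after seeding.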

[10] = target: 5-hydroxytryptamine receptor 2A (Homo sapiens) (UniProt P28223); assay: 5-hydroxytryptamine receptor 2A (HTR2A) small molecule antagonists, cell-based qHTS assay (AID 1963586); further: nearly all actives have a fitted effect of over 45% in size
Chain of 5-hydroxytryptamine receptor 2A (Homo sapiens) (P28223 whole entry, looked up): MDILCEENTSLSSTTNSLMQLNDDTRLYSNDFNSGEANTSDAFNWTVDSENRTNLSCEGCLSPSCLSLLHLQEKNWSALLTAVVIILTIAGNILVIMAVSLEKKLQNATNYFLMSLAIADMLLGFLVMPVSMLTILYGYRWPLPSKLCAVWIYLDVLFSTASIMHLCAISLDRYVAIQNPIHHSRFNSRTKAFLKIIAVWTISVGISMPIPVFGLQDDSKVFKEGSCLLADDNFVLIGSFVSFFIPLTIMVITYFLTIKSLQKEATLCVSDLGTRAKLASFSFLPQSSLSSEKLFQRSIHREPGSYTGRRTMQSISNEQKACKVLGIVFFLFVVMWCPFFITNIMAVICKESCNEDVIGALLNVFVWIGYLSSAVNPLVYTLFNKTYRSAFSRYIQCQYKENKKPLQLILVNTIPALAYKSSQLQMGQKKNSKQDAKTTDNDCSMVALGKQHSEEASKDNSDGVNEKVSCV
Summary of the method: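 CHO cells stably expressing human HTR2A were plated for 18 h at 37 C, then loaded with calcium dye for 1 h. Compounds were preincubated 5 min at room temperature before DOI (4 nM solution) was added. Kinetic fluorescence was read for 3 min.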

[11] = target: Muscarinic acetylcholine receptor M1 (Homo sapiens) (UniProt P11229); assay: Cholinergic receptor muscarinic 1 (CHRM1) small molecule antagonists, cell-based qHTS assay (AID 1963588); further: nearly all actives have a fitted effect of over 40% in size; further: potency means the concentration at half of the fitted maximal effect
Chain of Muscarinic acetylcholine receptor M1 (Homo sapiens) (P11229 whole entry, looked up): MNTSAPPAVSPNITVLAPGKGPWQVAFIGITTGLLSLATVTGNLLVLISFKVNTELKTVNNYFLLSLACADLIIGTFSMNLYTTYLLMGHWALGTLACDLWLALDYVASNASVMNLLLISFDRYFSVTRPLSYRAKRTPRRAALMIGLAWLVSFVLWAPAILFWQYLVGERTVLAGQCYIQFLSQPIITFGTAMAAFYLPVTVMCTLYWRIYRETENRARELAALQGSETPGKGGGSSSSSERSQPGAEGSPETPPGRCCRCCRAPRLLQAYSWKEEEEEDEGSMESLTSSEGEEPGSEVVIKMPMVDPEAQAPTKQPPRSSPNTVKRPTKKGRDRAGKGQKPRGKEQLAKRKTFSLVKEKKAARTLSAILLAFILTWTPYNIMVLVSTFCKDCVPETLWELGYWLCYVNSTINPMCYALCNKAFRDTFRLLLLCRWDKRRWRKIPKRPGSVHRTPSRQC
Summary of the method: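 Compounds were tested at 15 concentrations in three independent runs. Dye-loaded CHRM1-CHO cells were exposed 5 min at room temperature before stimulation by acetylcholine added at 50nM. Intracellular calcium was read kinetically on FDSS for 3 min.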

[12] = target: Muscarinic acetylcholine receptor M1 (Homo sapiens) (UniProt P11229); assay: Cholinergic receptor muscarinic 1 (CHRM1) small molecule agonists, cell-based qHTS assay (AID 1963589); further: nearly all actives have a fitted effect of over 35% in size
Summary of the method: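 Agonist-mode calcium-flux screen: compounds at 15 concentrations, three independent runs, were pin-transferred onto dye-loaded human CHRM1-CHO cells. Fluorescence was then recorded kinetically every second over minutes.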

[13] = cAMP Responsive Elements (CRE) small molecule agonists, cell-based qHTS assay (AID 1963590)
Summary of the method: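 Agonist mode: compound added to CRE-bla HEK 293T cells (2,000/well, 18 h after plating) for 3 h at 37 C/5% CO2. Reporter activity detected via FRET beta-lactamase substrate, 2 h room-temperature loading.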

[14] = cAMP Responsive Elements (CRE) small molecule antagonists, cell-based qHTS assay (AID 1963591; active means well fitted inhibition curve with a large enough effect in the signal ratio in the repeat runs, not every such curve was filed as active; the % refers to the signal ratio; further: potency means the concentration at half of the fitted maximal effect)
Summary of the method: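 Antagonist mode: compounds are added alongside the adenylyl cyclase activator NKH477 (0.25 uM final) to CRE-bla HEK293T cells for 3 h. LiveBLAzer FRET substrate, 2 h at room temperature, reports bla expression.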

[15] = target: Beta-2 adrenergic receptor (Homo sapiens) (UniProt P07550); assay: Adrenergic beta2 receptor (ADRB2) small molecule antagonists, cell-based qHTS assay (AID 1963592); further: series mostly up to about 92 µM; nearly all actives have a fitted effect of over 50% in size
Chain of Beta-2 adrenergic receptor (Homo sapiens) (P07550 whole entry, looked up): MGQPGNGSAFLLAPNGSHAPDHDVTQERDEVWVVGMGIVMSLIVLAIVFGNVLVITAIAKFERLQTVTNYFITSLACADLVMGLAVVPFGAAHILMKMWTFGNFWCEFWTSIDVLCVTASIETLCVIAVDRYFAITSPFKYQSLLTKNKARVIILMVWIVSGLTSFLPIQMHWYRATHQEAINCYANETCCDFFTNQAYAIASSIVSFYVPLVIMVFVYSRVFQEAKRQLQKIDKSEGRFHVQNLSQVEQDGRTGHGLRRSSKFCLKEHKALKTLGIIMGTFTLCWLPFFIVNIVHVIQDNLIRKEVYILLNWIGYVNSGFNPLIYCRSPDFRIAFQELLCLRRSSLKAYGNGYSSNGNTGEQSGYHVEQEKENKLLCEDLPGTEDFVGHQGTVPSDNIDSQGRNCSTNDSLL
Summary of the method: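 Assay format: CHO-ADRB2 cells, 18-20hr seeding at 37C/5% CO2, then compound plus 1nM isoproterenol agonist mix for 0.5hr RT. Homogeneous time-resolved fluorescence cAMP detection after 1hr, expressed as 665/615 nm ratio.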

[16] = target: D(2) dopamine receptor (Homo sapiens) (UniProt P14416); assay: Dopamine D2 receptor (DRD2) small molecule agonists, cell-based qHTS assay (AID 1963594); further: nearly all actives have a fitted effect of over 35% in size
Chain of D(2) dopamine receptor (Homo sapiens) (P14416 whole entry, looked up): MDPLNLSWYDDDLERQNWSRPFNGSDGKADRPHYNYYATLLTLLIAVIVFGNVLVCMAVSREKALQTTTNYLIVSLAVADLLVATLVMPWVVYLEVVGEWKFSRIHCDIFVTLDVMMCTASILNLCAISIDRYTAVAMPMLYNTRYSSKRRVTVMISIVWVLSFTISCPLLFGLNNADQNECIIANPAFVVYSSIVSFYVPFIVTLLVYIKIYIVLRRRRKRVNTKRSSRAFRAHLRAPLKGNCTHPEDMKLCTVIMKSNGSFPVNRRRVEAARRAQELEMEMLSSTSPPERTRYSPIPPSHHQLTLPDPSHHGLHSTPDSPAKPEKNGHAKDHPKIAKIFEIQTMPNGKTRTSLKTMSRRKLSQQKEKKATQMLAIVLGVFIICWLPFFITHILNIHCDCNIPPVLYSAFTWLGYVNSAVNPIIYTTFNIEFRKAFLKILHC
Summary of the method: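 HEK293 cells stably expressing human DRD2, pre-treated with PDE inhibitor Ro20-1724 (0.1 mM final) and compound 10 min at room temperature, then stimulated with NKH477 (200nM […]) for 30 min. cAMP read by HTRF (665/620 nm).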

[17] = p53 small molecule agonists, cell-based qHTS assay: qHTS cell viability counter screen (AID 1963581); further: nearly all actives have a fitted effect of over 45% in size; further: potency means the concentration at half of the fitted maximal effect
Summary of the method: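 Counter screen read by CellTiter-Glo luminescence (ATP content, 30 min at room temperature), run in the same wells as the beta-lactamase reporter read. HCT-116 p53RE-bla cells saw compounds for 16 h at 37 C.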

[18] = target: 5-hydroxytryptamine receptor 2A (Homo sapiens) (UniProt P28223); assay: 5-hydroxytryptamine receptor 2A (HTR2A) small molecule agonists, cell-based qHTS assay (AID 1963587); further: nearly all actives have a fitted effect of over 30% in size
Summary of the method: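 CHO cells stably expressing human HTR2A, plated 18 h, loaded with calcium dye 1 h at 37 C. Agonist mode: compounds added and intracellular calcium fluorescence recorded kinetically for 2 min at 1 sec intervals.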

[19] = target: D(2) dopamine receptor (Homo sapiens) (UniProt P14416); assay: Dopamine D2 receptor (DRD2) small molecule antagonists, cell-based qHTS assay (AID 1963595; active means well fitted inhibition curve with a large enough effect in the signal ratio in the repeat runs, with a control signal flat; the % refers to the signal ratio; further: potency means the concentration at half of the fitted maximal effect)
Summary of the method: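 Cells were plated and grown for 24 h at 37 °C. Ro20-1724 (0.1 mM final) went in first, then compound for 10 min. NKH477 (200 nM) with quinpirole (12 nM) followed for 30 min at RT, then HTRF detection reagents for 1 h.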

[20] = p53 small molecule agonists, cell-based qHTS assay with rat liver microsomes: qHTS cell viability counter screen (AID 1963580); further: nearly all actives have a fitted effect of over 45% in size; further: potency means the concentration at half of the fitted maximal effect
Summary of the method: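 After the beta-lactamase ratio was read, CellTiter-Glo was added to the same wells and luminescence measured at 30 min; cells had been treated 16 h at 37 C with compounds, rat liver microsomes and NADPH (0.5 mg/mL final each).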

Measured: Potency

CC(CCc1ccccc1)NC(C)C(O)c1ccc(O)cc1 (stereo unspecified)
not listed: [17] | [18] | [19] | [20]
inactive: all other assays above

O=C(NC(=O)c1c(F)cccc1F)Nc1cc(Cl)c(Oc2ncc(C(F)(F)F)cc2Cl)c(Cl)c1
active: [9] 17.5 µM
not listed: [13] | [14] | [20]
inactive: all other assays above

CC1(C)C(/C=C(\Cl)C(F)(F)F)C1C(=O)OC(C#N)c1cccc(Oc2ccccc2)c1 (stereo unspecified)
not listed: [10] | [12] | [17] | [18]
inactive: all other assays above

C=CC(=O)OCC(COC(=O)C=C)(COC(=O)C=C)COC(=O)C=C
active: [1] 9.69 µM | [2] 6.11 µM | [8] 4.08 µM | [17] 10.2 µM | [19] 54.5 µM
not listed: [9] | [13] | [14] | [20]
inactive: all other assays above

O=C(CCl)C(Cl)Cl
active: [1] 19.5 µM | [2] 7.77 µM | [20] 13 µM | [14] 21.9 µM
not listed: [8] | [9] | [13]
inactive: all other assays above

CC(C)(C)OO
not listed: [8] | [17]
inactive: all other assays above

BrCBr
not listed: [8] | [16]
inactive: all other assays above

C#CC(O)(C=CCl)CC (stereo unspecified)
not listed: [9] | [10] | [16] | [17]
inactive: all other assays above

CC[C@H]1C[C@H]2[C@@H]3CCC4=CC(=O)CC[C@@H]4[C@H]3CC[C@]2(C)[C@H]1O
active: [2] 11.9 µM
not listed: [8] | [9] | [10] | [11] | [12] | [13] | [14] | [18]
inactive: all other assays above

CCC1(c2ccccc2)C(=O)N=C(O)NC1=O (stereo unspecified)
not listed: [10] | [11] | [12] | [17] | [18]
inactive: all other assays above

Oc1c(Br)c(Br)c(Br)c(Br)c1Br
active: [1] 30.8 µM | [8] 23.1 µM | [11] 30 µM
not listed: [10] | [13] | [14] | [17] | [18]
inactive: all other assays above

CC(CC(C(N)=O)(c1ccccc1)c1ccccc1)N(C)C (stereo unspecified)
active: [11] 0.0082 µM
not listed: [8] | [17]
inactive: all other assays above

CCN(CC)C(=O)Cl
not listed: [8] | [10]
inactive: all other assays above

CON(C)C(=O)Nc1ccc(Br)cc1
not listed: [18] | [20]
inactive: all other assays above

CC/C(=N\OC/C=C/Cl)C1=C(O)CC(C2CCOCC2)CC1=O (stereo unspecified)
not listed: [8] | [10] | [13] | [14] | [15]
inactive: all other assays above

N#C/C=C/c1ccccc1
not listed: [9] | [14] | [18] | [20]
inactive: all other assays above

From PubChem BioAssay (Tox21)
